Screens as filed in PubChem.
Only some compounds are listed: those with a hit (about 2.5% of all), similar ones and a draw of the others.
MEKK3 PB1 HTS – modulators of MEKK3-MEK5 PB1 binding, primary screen, biochemical, wildtype MEKK3, multiplex bead flow cytometry, Alexa488-MEK5 | bead-based flow cytometry, Alexa488-MEK5 binding to MEKK3; actives lie on both sides; 0 = blocked by unlabeled MEK5, 100 = vehicle | binding response (% of control), % at 10 µM | 290,000 compounds, 1.4% hits | AID 1529, 2009;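 active = binding response more than 3 SD above or below the average of its plate-row segment, actives on both sides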;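 also: Alexa488 bead fluorescence after subtracting the streptavidin-only scavenger bead signal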
GRK2 aptamer HTS – compounds blocking aptamer binding on GRK2 – biochemical, human GRK2, bead flow cytometry, HTS, primary screen. FAM-aptamer displacement from GRK2. 330,000 compounds, 0.59% hits. Beta-adrenergic receptor kinase 1 (Homo sapiens), P25098. AID 488847, 2010. inhibition of aptamer binding, % at 10 µM;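 active = inhibition of aptamer binding above 40%, roughly 3 SD of noise, on plates passing a quality check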;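 also: median bead fluorescence of bound FAM aptamer so fluorescent compounds give negative values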
MEKK2 mut-MEK5 – MEK5 binding signal on mutant MEKK2 PB1, primary screen, biochemical, multiplex bead flow cytometry, Alexa488-MEK5; Alexa488-MEK5 binding to MEKK2 mutant; percent response, % at 10 µM; 290,000 compounds, 0.35% hits; in the data active = percent response above about 24%, passing the limit was not always enough
MEKK2 WT-MEK5 – modulators of MEK5 binding to wildtype MEKK2, primary screen, biochemical, multiplex bead flow cytometry, Alexa488-MEK5 | Mitogen-activated protein kinase kinase kinase 2 (Homo sapiens), Q9Y2U5 | AID 1531, 2009 | binding response (% of control), % at 10 µM | Alexa488-MEK5 binding to MEKK2 WT; actives lie on both sides | 290,000 compounds, 1.1% hits; in the data active = binding response below about 67% or above about 130%
MEKK2wt confirm – modulators of MEK5 binding to wildtype MEKK2, confirmation, biochemical, single concentration, multiplex bead flow cytometry | Alexa488-MEK5 binding to MEKK2 WT; actives lie on both sides | binding response (% of control), % at 10 µM | shares compounds with MEKK3 PB1 HTS | 5,900 compounds, 2.4% hits | AID 1892, 2009; in the data active = binding response below about 16% or above about 210%; inactive = in between
MEKK2mut-MEK5 – mutant MEKK2 PB1-MEK5 binding signal retest – biochemical, single concentration, multiplex bead flow cytometry, confirmation | shares compounds with MEKK3 PB1 HTS | 5,900 compounds, 2% hits | Alexa488-MEK5 binding to MEKK2 mutant | percent response, % at 10 µM; in the data active = percent response mostly above about 71%, no sharp cut-off; inactive = mostly below about 38%;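 also: higher means compound restores mutant binding toward wildtype level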
MEKK3-MEK5 inh – MEKK3 wild-type PB1 binding to MEK5, inhibitors, confirmation, biochemical, bead multiplex flow cytometry, single concentration, wildtype; shares compounds with MEKK3 PB1 HTS; Alexa488-MEK5 binding to MEKK3; stronger effect = lower value; binding response (% of control), % at 10 µM; 5,900 compounds, 1.8% hits;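 active = binding response below 72% of control, or above a set upper limit, though filed actives all read lower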
Hits are given with their value; n = inactive; x = no result given; [ ] = remark or other dose.

SMILES | MEKK3 PB1 HTS | GRK2 aptamer HTS | MEKK2 mut-MEK5 | MEKK2 WT-MEK5 | MEKK2wt confirm | MEKK2mut-MEK5 | MEKK3-MEK5 inh
COC(=O)/C=C/CC(C)OS(N)(=O)=O (stereo not drawn) | n | n | n | 152 | n | n | n
Cc1nn2c(N3CCN(C)CC3)cc(C(C)(C)C)nc2c1-c1ccccc1 | n | n | n | 144 | n | n | n
COc1ccccc1S(=O)(=O)Cc1ccc(C(=O)NCCN2CCCCCC2)o1 | n | n | n | 135 | n | n | n
CCCC(=O)NC(=S)Nc1nc(-c2ccc(OC)cc2)cs1 | 137 | n | n | n | n | n | n
CN(C)CC#CCOC(c1ccccc1)c1ccccc1 | n | n | n | n | x | x | x
COc1ccc(-c2csc(NC(=S)NC(=O)c3ccco3)n2)cc1 | n | n | n | n | x | x | x
O=C(N/N=C/c1ccco1)C(O)c1ccccc1 (stereo not drawn) | n | n | n | n | x | x | x
COC(=O)/C=C1\S/C(=N/N=C/c2ccc(Cl)cc2)NC1=O | n | n | n | n | x | x | x
CCOC(=O)/C(N=Nc1c(Br)cc(Br)cc1Br)=C(\C)O | 126 | n | n | n | n | n | n
